The panel holds about 83,000 compounds, 20% with a hit somewhere; the sample as a whole holds those more often.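 A percent growth of 40 corresponds to 60% growth inhibition; 0 means no net growth; -100 means all cells died. Active threshold: below 10.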 Active and inactive are the calls of the source. Where a SMILES comes first, the peptide text is derived from it. Bridges are numbered along the chain shown (N, C = ends). [ ]: non-standard residue; d: D form. The star is where a group is joined. ξ: configuration not given here. ξNMePhe(4-NMe2) = CNC(Cc1ccc(N(C)C)cc1)C(=O)O; Picolinoyl(3-OH) = O=C(c1ncccc1O)*; ξPip(4-oxo) = O=C1CCNC(C(=O)O)C1; Phg = N[CH](C(=O)O)c1ccccc1; Abu = CC[CH](N)C(=O)O
Legend:
Assay in all cases: NCI-60 one-dose screen, 48 h (100 = growth as untreated, 0 = no growth, -100 = all killed)
[1] = system: EKVX NSCLC; conditions: 10 µM
[2] = system: SN12C renal; conditions: 10 µM
[3] = system: UO-31 renal; conditions: 10 µM
[4] = system: TK-10 renal; conditions: 10 µM unless noted
[5] = system: ACHN renal; conditions: 10 µM
[6] = system: CAKI-1 renal; conditions: 10 µM
[7] = system: A498 renal; conditions: 10 µM
[8] = system: CCRF-CEM leukemia; conditions: 10 µM
[9] = system: MOLT-4 leukemia; conditions: 10 µM

Measured: growth

CCOC(=O)C1=C(C)NC(=O)NC1c1cccs1 (stereo unspecified)
inactive: [1] 109% | [2] 103% | [3] 87.7% | [4] 108% | [5] 113% | [6] 103% | [7] 125% | [8] 95.8% | [9] 82.7%

COC1=CC(=O)c2nc(Cl)ccc2C1=O
active: [2] -69.5% | [8] 1.69% | [9] -27.4%
inactive: [1] 74% | [3] 23.5% | [4] 84.2% | [5] 42.6% | [6] 91.6% | [7] 108%

Nc1nc(OCc2ccccc2)c2[nH]cnc2n1
inactive: [1] 95% | [2] 105% | [3] 96.9% | [4] 82.1% | [5] 73.5% | [6] 74% | [7] 86.1% | [8] 143% | [9] 73%

O=[N+]([O-])c1ccc(Cl)c(S(=O)(=O)O)c1
inactive: [1] 111% | [2] 103% | [3] 89.3% | [4] 136% | [5] 101% | [6] 106% | [7] 113% | [8] 81.3% | [9] 89.7%

Cc1cc(=O)cc(C)n1-c1ccccc1
inactive: [1] 107% | [2] 89.3% | [3] 90% | [4] 96.3% | [5] 102% | [6] 95% | [7] 103% | [8] 92.4% | [9] 102%

COCCCC/C(=N\OCCN)c1ccc(C(F)(F)F)cc1
inactive: [1] 93.1% | [2] 94% | [3] 74.1% | [4] 98.9% | [5] 98.6% | [6] 83.5% | [7] 89.1% | [8] 101% | [9] 96.7%

CN(C)C(C)(C)CC(C)(C)C
inactive: [1] 95.8% | [2] 98.3% | [3] 76.7% | [4] 143% | [5] 100% | [6] 101% | [7] 110% | [8] 89.8% | [9] 95.1%

Cc1cc(N)ccc1-c1ccc(N)cc1C
inactive: [1] 106% | [2] 98.5% | [3] 77.1% | [4] 111% | [5] 99.1% | [6] 94.8% | [7] 97.1% | [8] 105% | [9] 103%

O=C(c1ccccc1)C1CCC1
inactive: [1] 105% | [2] 89.2% | [3] 76.1% | [4] 93.4% | [5] 106% | [6] 98.5% | [7] 103% | [8] 88.6% | [9] 91.3%

Cc1ccncc1C(N)=O
inactive: [1] 106% | [2] 101% | [3] 97% | [4] 112% | [5] 95.3% | [6] 64.4% | [7] 82.7% | [8] 83.1% | [9] 95.2%

CC1=CC(C)(C)NC(=S)N1c1ccc(S(=O)(=O)O)c2cccc(S(=O)(=O)O)c12
inactive: [1] 115% | [2] 103% | [3] 72.6% | [4] 106% | [5] 99.5% | [6] 115% | [7] 97.6% | [8] 94.1% | [9] 114%

OC1CCCc2ccccc21 (stereo unspecified)
inactive: [1] 100% | [2] 99% | [3] 60.6% | [4] 86.4% | [5] 97.9% | [6] 121% | [7] 120% | [8] 94.8% | [9] 105%

CCC(=O)Oc1ccc(OC)cc1
inactive: [1] 104% | [2] 101% | [3] 80.9% | [4] 84.4% | [5] 101% | [6] 98.3% | [7] 101% | [8] 101% | [9] 92.5%

O=S(=O)(O)CC(O)CN1CCN(CCO)CC1 (stereo unspecified)
inactive: [1] 119% | [2] 110% | [3] 91.6% | [4] 116% | [5] 111% | [6] 106% | [7] 106% | [8] 103% | [9] 90.3%

CC1Cc2ccccc2O1 (stereo unspecified)
inactive: [1] 122% | [2] 106% | [3] 90.6% | [4] 129% | [5] 101% | [6] 102% | [7] 115% | [8] 112% | [9] 105%

CC1(C)N=C(N)N=C(N)N1c1ccc(Cl)cc1
inactive: [1] 48.4% | [2] 41.4% | [3] 85.9% | [4] 69.7% | [5] 67.4% | [6] 99.9% | [7] 120% | [9] 53.6%

Cc1cccc(C(=O)N(C(C)C)C(C)C)c1
inactive: [1] 95% | [2] 96.1% | [3] 94.4% | [4] 87% | [5] 101% | [6] 96.4% | [7] 71.9% | [8] 90.7% | [9] 108%

CCC1NC(=O)C(NC(=O)c2ncccc2O)C(C)OC(=O)C(c2ccccc2)NC(=O)C2CC(=O)CCN2C(=O)C(Cc2ccc(N(C)C)cc2)N(C)C(=O)C2CCCN2C1=O (stereo unspecified) (tested in a mixture with another compound) ({Picolinoyl(3-OH)}-T[Abu]P[ξNMePhe(4-NMe2)][ξPip(4-oxo)][Phg]; ester 1-C; configuration not given here)
inactive: [1] 41% | [2] 75% | [3] 90.8% | [4] 91% | [5] 47.5% | [6] 50.8% | [8] 32% | [9] 42.2%

c1cc[n+](C2c3ccccc3C([n+]3ccccc3)c3ccccc32)cc1 (stereo unspecified)
inactive: [1] 48.3% | [2] 26.7% | [3] 61.8% | [4] 52% | [5] 91.8% | [6] 87.3% | [7] 94.9% | [9] 86.5%
active: [8] -42.3%

N#Cc1c(N)sc(=S)c2c1CCCC2
inactive: [1] 107% | [2] 105% | [3] 91.6% | [4] 116% | [5] 103% | [6] 98.5% | [7] 113% | [8] 101% | [9] 95.4%

O=C(O)c1ccc(S(=O)(=O)O)cc1
inactive: [1] 104% | [2] 95.2% | [3] 64.4% | [4] 116% | [5] 99.5% | [6] 79% | [7] 122% | [8] 106% | [9] 118%

O=[N+]([O-])c1ccc(Sc2ccncn2)c([N+](=O)[O-])c1
inactive: [1] 105% | [2] 51.3% | [3] 51.1% | [4] 34.3% | [5] 37.2% | [6] 39.7% | [7] 127% | [8] 41.2% | [9] 66.1%

COC(=O)Nc1nc2ccc(C(=O)c3cccs3)cc2[nH]1
inactive: [1] 37.8% | [2] 29.6% | [3] 48.8% | [4] 61.6% | [5] 40.5% | [6] 19.8%
active: [7] -1.63% | [8] 6.93% | [9] -13.6%

O=c1cc(-c2ccccc2)[nH]c2c1CCCC2
inactive: [1] 43.3% | [2] 44.6% | [3] 50.8% | [4] 34.5% | [5] 40.5% | [6] 24.5% | [7] 19.2% | [8] 32.6% | [9] 41.1%

O=C(NCO)c1ccccc1
inactive: [1] 108% | [2] 105% | [3] 78.9% | [4] 144% | [5] 97.4% | [6] 98.5% | [7] 106% | [9] 95.4%

C/C(=N/NC(N)=O)c1ccco1
inactive: [1] 100% | [2] 110% | [3] 95.8% | [5] 102% | [6] 102% | [7] 111% | [8] 106% | [9] 89.9%

c1ccc(Cc2ccccc2)cc1
active: [9] -26.2%
inactive: [1] 102% | [2] 95.1% | [4] 99% | [5] 107% | [6] 85.7% | [7] 102% | [8] 104%

Cc1ccccc1C1N=C2Oc3ccccc3C=C2C(=O)N1 (stereo unspecified)
active: [7] -11.6%
inactive: [2] 43.3% | [3] 52% | [4] 53.7% | [5] 50.6% | [6] 31.1% | [8] 38.4% | [9] 44%

C/C(=C\c1cc(Cl)ccc1OCC(=O)O)[N+](=O)[O-]
inactive: [1] 98.2% | [2] 122% | [3] 90.5% | [5] 106% | [6] 93.2% | [7] 144% | [8] 80.1% | [9] 96.9%

c1ccc(CN2COc3c(ccc4c3OCN(Cc3ccccc3)C4)C2)cc1
active: [3] -17.5% | [6] 7.65% | [8] 5.13% | [9] 0.409%
inactive: [2] 11.1% | [4] 30.5% | [5] 12.3% | [7] 51.6%

O=C(O)CCCc1ccccc1
inactive: [1] 116% | [2] 101% | [3] 94.9% | [5] 108% | [6] 108% | [7] 121% | [8] 102% | [9] 98.4%

CC1C(=O)c2ccccc2CC1C(=O)O (stereo unspecified)
inactive: [1] 113% | [2] 112% | [3] 100% | [5] 98.5% | [6] 83.2% | [7] 142% | [8] 99.1% | [9] 97.3%

Cc1cc(O)ccc1O
inactive: [1] 94.6% | [2] 95.3% | [3] 94.4% | [4] 123% | [5] 105% | [7] 103% | [8] 19.1% | [9] 65%

Reference: PubChem BioAssay (NCI)
